Screening data as filed in PubChem BioAssay.
An excerpt weighted towards active compounds, which were near 6.5% of everything screened.
Abs 340nm: compounds absorbing at 340 nm; 65,000 tested, under 10 active; AID 708; fold change at 10 µM; compound absorbance at 340 nm, fold over control;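 active means at 10 µM dose, initial 340 nm absorbance at least 2 fold that of control wells; inactive means change under 2 fold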;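 further: initial absorbance extrapolated from kinetic A340 decline of NADH oxidation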
MK inhibit: blocks S. pneumoniae mevalonate kinase; inhibition, % at 10 µM; 65,000 tested, 0.48% active; purified MK, PK/LDH-coupled NADH absorbance 340 nm;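 active means ranked among the strongest by inhibition in the single 10 µM screen, a fixed top-ranked set picked for dose follow-up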
NADH coupling: inhibition of NAD/NADH coupling enzymes, library profiling | coupled PK/LDH NADH assays, four targets | IC50, µM (series often up to 10 µM) | 65,000 tested, 0.02% active;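 active means single-dose screening hits from any of four coupled enzyme assays that gave an IC50 when retested across doses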;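 further: the DPM-DC format reads NADH fluorescence rather than 340 nm absorbance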
Autofluor 339: intrinsic fluorescence of library compounds, ex339/em460 – biochemical, MLSMR library, data from DPM-DC assay, artefact control, profiling panel. compound autofluorescence, ex339/em460 nm, NADH buffer; active compounds read high; 1 = no-compound wells, NADH background. fluorescence fold increase at 10 µM. 65,000 tested, 5.5% active;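 active means at 10 µM, mean starting fluorescence two-fold or more over control wells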;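 further: signal is the first read of a kinetic run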
Spn DPM-DC inh: inhibitors of Streptococcus pneumoniae diphosphomevalonate decarboxylase | purified DPM-DC, PK/LDH coupled NADH fluorescence | calls only at 10 µM | 65,000 tested, 0.49% active | AID 556;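 active means the 320 compounds with the highest percent inhibition in the single-dose primary screen, excluding strongly autofluorescent ones, cut at about 32% in these data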;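 further: kinetic rate of NADH fluorescence loss reporting ADP formed by the decarboxylase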
PMK inhibit: blocks S. pneumoniae phosphomevalonate kinase; 65,000 tested, 0.49% active; AID 539; purified PMK, PK/LDH-coupled NADH absorbance 340 nm; inhibition, % at 10 µM;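 active means top-ranked compounds by inhibition in the single 10 µM screen, taking a fixed number of the strongest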
Large screens that a line does not name were inactive.

Cc1cc(-n2c(C)cc(C(=O)COc3ccc4ccc(=O)oc4c3)c2C)no1	Autofluor 339 4.22 (not shown: Spn DPM-DC inh)
O=S(=O)(c1cccc(-c2cn3cc(Cl)ccc3n2)c1)N1CCOCC1	none
O=C(Nc1ccc2oc(-c3ccccc3Cl)nc2c1)c1cncc(Br)c1	none
CCOC(=O)c1cc2c(=O)n3ccccc3nc2n(CCCOC)c1=NC(=O)C(C)(C)C	Autofluor 339 2.43 (not shown: Spn DPM-DC inh)
CCN1C=C(C(=O)OC)C(c2cccc(C)c2)C(C(=O)OC)=C1	Autofluor 339 2.22 (not shown: Spn DPM-DC inh)
Cc1cc(/C=N/n2cnnc2)c(C)n1-c1cc(Cl)ccc1Cl	none
O=c1c2cc3c(cc2[nH]c(=S)n1CCN1CCOCC1)OCO3	none
COc1ccccc1N(C(=O)c1snc(C(N)=O)c1N)C(C(=O)NC1CCCC1)c1ccco1 (centres undefined)	Autofluor 339 2.9
Cc1occc1-c1nnc(SCC(=O)NC(C)(C)C)n1C(C)c1ccccc1 (centres undefined)	none
CC1=CC(c2ccccc2)n2nc(N3C(=O)C4CC=CCC4C3=O)nc2N1 (centres undefined)	Autofluor 339 2.3 (not shown: Spn DPM-DC inh)
CC(CCc1ccccc1)NC(=O)C1CCN(S(=O)(=O)c2cnc[nH]2)CC1 (centres undefined)	none
Cc1ccc(-c2noc(CCC(=O)N(C)c3ccccc3C)n2)cc1	none
Cc1cc(C(=O)OCCO)c(C#N)c(N)n1	Autofluor 339 2.9 (not shown: Spn DPM-DC inh)
c1nc(NCCN2CCOCC2)c2sc3nc(N4CCOCC4)c4c(c3c2n1)CCC4	Autofluor 339 2.3 (not shown: Spn DPM-DC inh)
Oc1cccc(/C=N/c2c(-c3ccco3)nc3ccccn23)c1	Autofluor 339 2.1 (not shown: Spn DPM-DC inh)
CCn1c(=O)c2cc(C(=O)N3CCN(C(=O)c4ccco4)CC3)sc2c2ccccc21	Autofluor 339 2.12 (not shown: Spn DPM-DC inh)
COc1cc2c(cc1OC)CN(Cc1cc(=O)n3cc(C)ccc3n1)CC2	Autofluor 339 2.3
CCN1CCN(C(=O)c2nn(-c3ccc(C)cc3)c(=O)c3c2c2ccccc2n3C)CC1	none
Cc1ccc(C)c2[nH]c(=O)c(CN(CC3CCCO3)C(=O)NC3CCCCC3)cc12 (centres undefined)	none
c1nc(N2CCNCC2)c2sc3nc(N4CCOCC4)c4c(c3c2n1)CCC4	Autofluor 339 2.1 (not shown: Spn DPM-DC inh)
Cc1ccc2cc(CN(CC3CCCO3)S(=O)(=O)c3cccc4nsnc34)c(=O)[nH]c2c1 (centres undefined)	none
CCOC(=O)c1c(NC(=O)c2nn(CC)cc2Br)sc2c1CCCCC2	Autofluor 339 3.6 (not shown: Spn DPM-DC inh)
Cc1csc2ncc(C(=O)Nc3cccc(C(F)(F)F)c3)c(=O)n12	none
CC(C(=O)Nc1ccccc1-c1ccccc1)N1CCN(C(=O)c2ccco2)CC1 (centres undefined)	none
Nc1ccc2oc3ncccc3c(=O)c2c1	none
COc1cccc(N(C(=O)CNC(=O)c2ccco2)C(C(=O)NC2CCCCC2)c2ccncc2)c1 (centres undefined)	none
CC(Sc1cccc(C(F)(F)F)c1)C(=O)NC(N)=O (centres undefined)	none
COCCN1CCn2c(nc3cc(NC(=O)NC4CCCCC4)ccc32)C1	Autofluor 339 3.7 (not shown: Spn DPM-DC inh)
Cc1cccc2cc(CN(CCN3CCOCC3)C(=O)Nc3ccccc3F)c(=O)[nH]c12	none
COc1cc(OC)cc(C(=O)N2CCC(n3c(C)nc4cc(F)ccc43)CC2)c1	none
CC1(C)CC(NC(=O)c2coc(=O)c(Br)c2)CC(C)(C)N1	Autofluor 339 2.1
Cc1ccc(-c2nc(CS(=O)CC(=O)NC3CCC(C)CC3)c(C)o2)cc1 (centres undefined)	none
Cc1cc(N2CCCC2)nc(-c2ccccc2O)n1	Autofluor 339 2.64
Cc1cccn2c(=O)c(C=Nc3ccccc3)c(NCCO)nc12	Autofluor 339 2.4
Cc1ccc2nc(-c3ccccc3)cn2c1	Autofluor 339 2.9
CN(C(=O)C1CCOC1)c1nnc(C2CCOC2)s1 (centres undefined)	PMK inhibit 27
CCOc1cc(C2NC(=O)NC(O)(C(F)(F)F)C2C(=O)c2ccc(OC)cc2)ccc1O (centres undefined)	none
CC(C)OCCCn1c(-c2ccco2)nc2nc3ccccc3nc21	Autofluor 339 3.8 (not shown: Spn DPM-DC inh)
COc1ccc(-c2cc(C(F)(F)F)nc(N3CCN(c4ccccc4)CC3)n2)cc1OC	none
Cc1ccc2nc3c(cc(C(=O)NCc4cccnc4)c(=N)n3C(C)C)c(=O)n2c1	Autofluor 339 5 (not shown: Spn DPM-DC inh)
COc1ccc(-c2nsc3c(N4CCN(C(=O)c5ccco5)CC4)ncnc23)cc1	Autofluor 339 2.8, Spn DPM-DC inh active
CC(=O)Nc1ccc(NC(=O)c2cc(C)nn2-c2ccccc2)cc1	none
CCOC(=O)c1cc(C#N)c(SCC(=O)c2cc(C#N)c(SC)nc2C)[nH]c1=O	Autofluor 339 2 (not shown: Spn DPM-DC inh)
CCOC(=O)c1ccc2[nH]c(C)cc(=O)c2c1	Autofluor 339 2.1 (not shown: Spn DPM-DC inh)
COc1cccc(OC)c1-c1nn2c(-c3cc(-c4ccccc4)n[nH]3)nnc2s1	NADH coupling 46µM, PMK inhibit 26
COc1ccc(-c2oc3ncn(CCN4CCOCC4)c(=N)c3c2-c2ccc(OC)cc2)cc1	none
CCOC(=O)c1nc2sc3c(c2c(=O)[nH]1)CCCC3	Autofluor 339 2.51 (not shown: Spn DPM-DC inh)
COC(=O)C(C)Sc1nc(-c2ccc(OC)cc2)nc2c1c(=O)n(C)c(=O)n2C (centres undefined)	Autofluor 339 3.6
COc1ccc(-c2ccc(-c3noc(-c4ccco4)n3)c(OC)n2)cc1	Autofluor 339 3.7 (not shown: Spn DPM-DC inh)
Cc1ncoc1C(=O)Nc1nccs1	none
COc1ccc2nc(NC(=O)c3cccc(OCc4c(C)noc4C)c3)sc2c1	Autofluor 339 4 (not shown: Spn DPM-DC inh)
COc1ccc(-c2csc(N3CCC(C(N)=O)(N4CCCCC4)CC3)n2)cc1	none
COC(=O)C1=C(C)N(C)C(C)=C(C(=O)OC)C1c1ccccn1	none
O=S(=O)(NCCc1csc(-c2cccnc2)n1)c1ccc(Cl)s1	none
CCc1nc2ccccc2n(CCOCCn2c(=O)c(CC)nc3ccccc32)c1=O	none
COc1ccc(CN2CCN(C(=O)c3cc(OC)c(OC)c(OC)c3)CC2)cc1OC	MK inhibit 62.0
COc1ccc(Cc2noc(-c3ccc(C)cc3)n2)cc1	none
CCCCN(C)CCn1c(=S)[nH]c2ccc(N3CCOCC3)cc2c1=O	Autofluor 339 2.52
O=C(C1CCN(c2ccc(N3CCOCC3)nn2)CC1)N1CCN(c2ccc(F)cc2)CC1	Autofluor 339 4.85 (not shown: Spn DPM-DC inh)
Cc1cc(N2CCCCCC2)nc(-c2ccccc2O)n1	Autofluor 339 3.8 (not shown: Spn DPM-DC inh)
CN(C)CCCC1(c2ccc(F)cc2)OCc2cc(C#N)ccc21 (centres undefined)	none
CC(=O)c1cc2c(cc1NC(=O)Nc1cccc(Cl)c1)OCCO2	Autofluor 339 2.58
COc1ccc(-c2nc3c(n2O)CCCC3=O)cc1OC	Autofluor 339 3.5 (not shown: Spn DPM-DC inh)
N#Cc1c(N2CCCC2)nc(N)c2c(N)nc(N3CCCC3)cc12	Autofluor 339 2.5 (not shown: Spn DPM-DC inh)
c1coc(-c2nnc(-c3cccs3)o2)c1	Autofluor 339 3.35 (not shown: Spn DPM-DC inh)
CCOc1ccc2nc(NCCCNS(=O)(=O)c3ccccc3)c(C#N)cc2c1	Autofluor 339 2.32
O=C(c1nc(-c2ccccc2)n(-c2ccccc2)n1)N1CCN(S(=O)(=O)c2ccccc2)CC1	none
c1ccc(Cn2c(-c3ccco3)nc3nc4ccccc4nc32)cc1	Autofluor 339 3.7 (not shown: Spn DPM-DC inh)
